Experimental findings from PubChem BioAssay (NCI) are described below.

Where “and” joins values, the source holds several entries; their conditions need not be identical. Equal entries are not always repeated. The panel holds about 83,000 compounds, 20% with a hit somewhere; the sample as a whole holds those more often.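 Plates (96-well) were seeded with cells, treated with compound at one concentration, and incubated for 48 hours before percent growth was determined.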 A number with no mark means an inactive call. Calls of active or inactive are those of the source.

The first assay relates to SR leukemia. The assay can be described thus: NCI-60 one-dose screen, 48 h (100 = growth as untreated, 0 = no growth, -100 = all killed). Particulars: 10 µM. The procedure:
Growth inhibition of the SR human tumor cell line is measured as a screen for anti-cancer activity. Cells are grown in 96 well plates and exposed to the test compound for 48 hours. Compounds are tested at a single concentration, which is 10^-5 M for most compounds. The reported endpoint is percent growth (GI% or GIPRCNT), where numbers from 0 - 100% represent growth inhibition, and numbers from -100% - 0 represent cell death. For example, a value of 40 represents 60% growth inhibition. A value of 0 means no net growth occurred over the course of the experiment. A value of -40 indicates 40% of cells at the beginning of the experiment died by the end of the experiment. A value of -100 means all cells are dead at the end of the experiment.
NCI-60 Human Tumor Cell Lines Screen was performed using the standard one-dose NCI protocol, which is described in more detail at https://dtp.cancer.gov/discovery_development/nci-60/default.htm.
Compounds with GIPRCNT values below 10 were considered active. Activity score was based on GIPRCNT using the following formula: […]
Score is 0 for GIPRCNT values of 100 or above, 50 for GIPRCNT values of 0, and 100 for GIPRCNT values of -100.
Take `S=C(SSC(=S)N1CCCCC1)N1CCCCC1`: the growth is 86.2%.

The assay is the same for the next values; noted with them: 10 µM unless noted.
In the case of `Cc1c(N)nc([C@H](CC(N)=O)NC[C@H](N)C(N)=O)nc1C(=O)N[C@H](C(=O)N[C@H](C)[C@@H](O)[C@H](C)C(=O)N[C@H](C(=O)NCCc1nc(-c2nc(C(=O)NCCC[S+](C)C)cs2)cs1)[C@@H](C)O)C(OC1OC(CO)C(O)C(O)C1OC1OC(CO)C(O)C(OC(N)=O)C1O)c1cnc[nH]1` (stereo partly specified), the growth was -4.59% [2.5 µM] (active).
With `CCC1(O)CC(OC2CC(N(C)C)C(OC3CC4OC5CC(=O)C(C)OC5OC4C(C)O3)C(C)O2)c2c(cc3c(c2O)C(=O)c2c(O)ccc(O)c2C3=O)C1C(=O)OC` (stereo unspecified), the growth is -6.58% (active).
Still for that read-out and setting: in the case of `NCCc1ccc(OCc2ccccc2)c(OCc2ccccc2)c1` it was -27.5% (active); in that of `Oc1cc[c]([Hg][Cl])cc1`, 38.2%; in that of `CC(=O)O[C@H]1C[C@@H]2OC3C=C(C)CCC3(C)[C@@]1(C)[C@@]21CO1` (stereo partly specified), -17.5% (active).
On the same count and under the same terms, in the case of `C[C@H]1CCC/C=C/[C@@H]2C[C@H](O)C[C@H]2[C@H](O)/C=C/C(=O)O1` it was -6.07% (active); in that of `CC1=C2C(=O)[C@H]3[C@@H](CC=C4C[C@@H](O)CC[C@@]43C)[C@@H]2CC[C@]12O[C@@H]1C[C@H](C)CN[C@H]1[C@H]2C`, 95.2%.
Same read-out and setting: the figure for `CC1=C(CO)C2=C(C)C3(CC3)[C@@](C)(O)C(=O)C2=C1` is 21.4%.
For `Oc1cccc2cccnc12`, the growth is 40.1% and 105% and 57.7%.
The same measure, in the same setting: in the case of `CC[C@](O)(C(=O)O)c1cc2n(c(=O)c1CO)Cc1cc3ccccc3nc1-2` it was -20.3% (active); in that of `CCCCCCCCCCCC1CCCC(C)N1` (stereo unspecified), -28% (active).
Still for that read-out and setting: the figure for `COc1cccc2c1cc([N+](=O)[O-])c1c(C(=O)O)cc3c(c12)OCO3` is 28.1% and 76.3%; for `CC[C@@]1(O)C[C@H](OC2CC(N(C)C)C(O)C(C)O2)c2c(O)c3c(c(O)c2[C@H]1OC1CC(N(C)C)C(O)C(C)O1)C(=O)c1cccc(O)c1C3=O` (stereo partly specified) it is -7.1% (active).
For `CO[C@H](/C(C)=C/C=C/C(C)=C/c1coc(C)n1)[C@H](C)[C@H]1C[C@@H](O)[C@@]2(C)O[C@H]2/C=C/[C@@H](C)[C@@H]2C[C@@H](CC(=O)O2)C[C@H]2O[C@@H]2C(=O)O1`, the growth is -4.11% (active).
Still for that read-out and setting: in the case of `CCC(=O)OC1CCn2c1nc1c2C(=O)C(C)=C(N2CC2)C1=O` (stereo unspecified) it was 1.48% (active).
The same measure, in the same setting: in the case of `COc1ccccc1/C=C(/C)[N+](=O)[O-]` it was 10% and 92.3%; in that of `COC1CC(CC2CCC(C)C(C(C)C(=O)O)O2)OC2(OC(C)(C3CCC(C)(C4OC(C5OC(O)(CO)C(C)CC5C)CC4C)O3)CC2C)C1C` (stereo unspecified), -28.8% (active); in that of `C[C@]12CC[C@H](O)CC1=CC[C@@H]1[C@@H]2CC[C@]2(C)C(=O)CC[C@@H]12`, -4.91% (active).
Still for that read-out and setting: in the case of `CC[C@@]1(O)C(=O)OCc2c1cc1n(c2=O)Cc2cc3ccccc3nc2-1` it was -3.04% (active); in that of `O=C1c2ccccc2C(=O)C(Cl)C1Cl` (stereo unspecified), 35.6%; in that of `COc1ccc(OC)c(/C=C/[N+](=O)[O-])c1`, -13% (active).
`COC1=C(C)C(=O)C2=C(C1=O)C(CO)N1C(C#N)C3CC4C(C1C2N1CCOC41)N3C` (stereo unspecified): the growth was -19.5% (active).
Same read-out and setting: in the case of `CC[C@@]1(O)C[C@H](OC2CC(N(C)C)C(OC3CC(O)C(OC4CCC(=O)C(C)O4)C(C)O3)C(C)O2)c2c(cc3c(c2O)C(=O)c2c(O)ccc(O)c2C3=O)[C@H]1C(=O)OC` (stereo partly specified) it was 1.06% (active).
The same measure, in the same setting: the figure for `CCOC(=O)C(NC(=O)C(Cc1ccc(N(CCCl)CCCl)cc1)NC(C)=O)C(C)C` (stereo unspecified) is 28.2%.

Staying with this assay, now noted: 100 µM.
On to `S=C(SSC(=S)N1CCCCC1)N1CCCCC1`, for which the growth is -8.68% (active).
